Hits are enriched below; roughly 1.4% of the tested compounds scored in any of these assays.
LYPLA1 counter: blocks human lysophospholipase 1, a PME1 counter-screen | O75608 | recombinant LYPLA1, FP-Rh probe fluorescence polarization | inhibition, % at 5.9 µM | 320,000 compounds, 0.16% hits;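 active = inhibition above the mean of all tested compounds plus 3 SD, set per campaign, cut at about 14% in these data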;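 also: inhibitors block serine hydrolase probe labeling of LYPLA1 so polarization falls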
LANA-H2B inh: blocks KSHV LANA binding to histone H2A/H2B | inhibition, % (no concentration beside the values) | cell-free LANA-H2A/H2B peptide, fluorescence polarization | 320,000 compounds, 0.6% hits | AID 2629; in the data active = inhibition mostly above about 10%, no sharp cut-off; inactive = mostly below about 6.7%
Target sequence (Q9QR71 whole entry, looked up): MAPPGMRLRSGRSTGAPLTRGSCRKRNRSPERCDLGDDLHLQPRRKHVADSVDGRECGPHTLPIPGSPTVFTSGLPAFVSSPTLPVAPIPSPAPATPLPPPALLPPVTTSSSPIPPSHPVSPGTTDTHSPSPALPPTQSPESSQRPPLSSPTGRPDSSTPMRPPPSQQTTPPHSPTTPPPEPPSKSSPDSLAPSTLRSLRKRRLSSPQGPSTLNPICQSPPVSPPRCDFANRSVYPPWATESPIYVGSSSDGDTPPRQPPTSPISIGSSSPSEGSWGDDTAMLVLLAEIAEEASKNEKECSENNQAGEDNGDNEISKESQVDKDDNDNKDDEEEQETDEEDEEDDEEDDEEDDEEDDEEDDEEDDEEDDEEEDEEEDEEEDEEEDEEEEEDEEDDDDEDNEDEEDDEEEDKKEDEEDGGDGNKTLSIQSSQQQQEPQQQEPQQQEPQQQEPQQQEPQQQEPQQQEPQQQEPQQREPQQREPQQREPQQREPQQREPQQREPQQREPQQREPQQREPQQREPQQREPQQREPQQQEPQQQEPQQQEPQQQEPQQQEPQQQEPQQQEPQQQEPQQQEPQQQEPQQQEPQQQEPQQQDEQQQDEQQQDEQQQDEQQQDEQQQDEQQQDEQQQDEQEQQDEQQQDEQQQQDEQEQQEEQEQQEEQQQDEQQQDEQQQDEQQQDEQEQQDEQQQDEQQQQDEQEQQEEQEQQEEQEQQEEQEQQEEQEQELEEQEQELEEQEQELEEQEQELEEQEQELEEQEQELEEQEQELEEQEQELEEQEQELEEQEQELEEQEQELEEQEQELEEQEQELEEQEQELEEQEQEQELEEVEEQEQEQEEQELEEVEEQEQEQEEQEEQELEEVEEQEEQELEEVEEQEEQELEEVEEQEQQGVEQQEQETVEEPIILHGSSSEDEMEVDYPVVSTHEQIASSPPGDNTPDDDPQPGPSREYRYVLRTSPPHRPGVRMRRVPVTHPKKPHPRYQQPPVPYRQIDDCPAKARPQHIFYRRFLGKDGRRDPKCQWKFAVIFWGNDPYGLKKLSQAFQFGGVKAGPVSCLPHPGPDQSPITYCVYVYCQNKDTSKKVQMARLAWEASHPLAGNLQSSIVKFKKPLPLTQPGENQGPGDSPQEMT
EBNA-1 inh: blocks EBNA-1 binding to DNA; EBNA-1 DNA binding, fluorescence polarization; inhibition, % at 14.8 µM; 300,000 compounds, 0.34% hits; in the data active = inhibition above about 28%
LYPLA2 counter: counter-screen for PME1 inhibitors: inhibitors of human LYPLA2; recombinant LYPLA2, FP-Rh probe fluorescence polarization; inhibition, % at 5.9 µM; 320,000 compounds, 0.38% hits;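 active = inhibition above the screen-wide mean plus 3 SD, limit set per campaign, cut at about 26% in these data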
ZTA DNA inh: blocks Epstein-Barr virus ZTA, an EBNA-1 counter-screen. ZTA-DNA binding, fluorescence polarization. 320,000 compounds, 0.15% hits. inhibition, % at 11 µM; in the data active = inhibition above about 33%
Numbers stand for hits; 0 = inactive; - = no result given; + = active, no number; ! = not confirmed by another sample.

SMILES	LYPLA1 counter	LANA-H2B inh	EBNA-1 inh	LYPLA2 counter	ZTA DNA inh
Cc1ccccc1-c1noc(CNC(=O)c2ccco2)n1	0	0	0	0	0
COCCC1CCCCN1C(=O)c1cccc(OC2CCN(S(C)(=O)=O)CC2)c1 (stereo unspecified)	-	16.9	-	-	-
CCN1C(=O)S/C(=C/c2c(OCc3ccc(C(=O)O)cc3)ccc3ccccc23)C1=O	0	119	0	0	0
CCCCCCCN1C(Nc2ccccc2)=NC[C@@H]1C	0	0	0	0	0
CCn1c(SCC(=O)NC(=O)NCc2ccco2)nc2sc(C)c(C)c2c1=O	0	0	27.9	0	0
CCOCC(=O)Nc1cc([N+](=O)[O-])ccc1OC	0	22.4	0	0	0
CCOc1ccc(CCNC(=O)COC(=O)c2c(C)nn(-c3ccccc3)c2C)cc1OCC	0	0	0	0	0
N#C/C(=C\c1ccc(C#N)cc1)C(=O)c1ccccc1	-	0	-	-	-
O=C(Nc1ccc(Cl)c(Cl)c1)Nc1cc(C(=O)NC2CC2)ccc1Cl	0	17	0	0	0
CN(c1cccc(Cl)c1)S(=O)(=O)c1cccc(C(=O)NCc2ccncc2)c1	0	53.4	-	0	0
O=C(NCC1OCCc2ccccc21)c1ccc(NC(=O)c2ccc(Cl)cc2)cc1 (stereo unspecified)	0	0	32.1	0	0
COCCCn1c(=NC(=O)c2ccccc2)c(C#N)cc2c(=O)n3cccc(C)c3nc21	0	27.4	0	0	0
CC(CNC(=O)C1CCCN(S(=O)(=O)N2CCOCC2)C1)c1ccccc1 (stereo unspecified)	0	0	0	0	0
COC(=O)c1cn(CC(=O)Nc2ccc(F)cc2)c2ccccc12	0	12.1	0	0	0
COc1ccc(C(C(=O)NCCC(C)C)N(CCO)C(=O)c2snc(C(N)=O)c2N)cc1 (stereo unspecified)	0	23.3	0	0	0
CC(C)(C)c1cnnn1-c1ccc(/C=N/Nc2ccc([N+](=O)[O-])cc2)cc1	0	0	0	26	0
O=C1N=C(c2ccccc2)S/C1=C\c1cccs1	0	0	0	0	0
CCCNC(=O)CN1C(=O)COc2ccc(S(=O)(=O)N3CC(C)CC(C)C3)cc21 (stereo unspecified)	0	0	0	0	0
O=C(CNC(=O)c1cccc(F)c1)N/N=C/c1ccc([N+](=O)[O-])s1	0	14.1	0	0	0
O=C(CCC(=O)c1ccc(Oc2ccccc2)cc1)Nc1ccc(C(=O)O)cc1	0	0	0	0	0
O=C(CCc1nc(-c2ccccc2)no1)NCc1ccccc1CN1CCOCC1	0	26	-	0	0
NC(=O)c1nsc(C(=O)N(CC(=O)NCc2ccccc2)c2ccc(F)cc2)c1N	0	0	0	0	0
CCN(CC)CCCNC(=O)c1cc(-c2ccc(Cl)c(Cl)c2)on1	0	18.8	0	0	0
CN(CC1COc2ccccc2O1)C(=O)c1cc(COc2c(F)cccc2F)on1 (stereo unspecified)	0	0	0	0	0
O=C(CC1C(=O)NCCN1Cc1cccc(F)c1)NCCCN1CCCC1=O (stereo unspecified)	0	15	0	0	0
SMILES	LYPLA1 counter	LANA-H2B inh	EBNA-1 inh	LYPLA2 counter	ZTA DNA inh
CC(=O)Nc1ccc2c(c1)C(C)(C)C(C)N2C (stereo unspecified)	0	0	45	0	60
CCc1ccc(C(C(=O)NCc2ccc(F)cc2)N(C(=O)c2csnn2)C2CC2)cc1 (stereo unspecified)	0	0	0	0	0
O=C(CNC(=O)c1ccccc1)Oc1cccc(Cl)c1	0	0	0	0	0
COc1ccc(-c2nn(-c3ccccc3)cc2/C=N/NS(=O)(=O)c2ccccc2)cc1	0	10.2	0	0	0
COc1ccccc1CNC(=O)C(C)Sc1ccsc1[N+](=O)[O-] (stereo unspecified)	0	0	0	0	0
COc1ccc(-n2c(C)ccc2-c2ccccc2)cn1	0	78.8	0	0	0
CCc1oc2ccccc2c1C(=O)c1cc(Br)c(O)c(Br)c1	0	22.0!	0	0	0
Cc1nc(C2CC(=O)OC23CCCCC3)cs1 (stereo unspecified)	0	-5.5	0	0	0
CC1(C)CC(NC(=O)c2cccc(S(=O)(=O)N(Cc3ccccc3)c3ccccc3)c2)CC(C)(C)N1	0	0	0	0	0
O=C(NCc1ccc(F)cc1)C1CCN(S(=O)(=O)c2ccc(Br)s2)CC1	0	0	0	0	0
COc1ccc(N(C(=O)c2snc(C(N)=O)c2N)C(C(=O)NC2CCCCC2)c2ccc(F)cc2)c(OC)c1 (stereo unspecified)	0	18.1	0	0	0
CC[C@@H]1C=C(C(=O)O)[C@H](c2ccc(Cl)c(Cl)c2)N1S(=O)(=O)c1ccc(C)cc1	-	0	-	-	-
Cc1ccc(/C=C2/NC(=O)N(Cc3ccccc3)C2=O)o1	0	0	0	0	0
CC(=O)c1sc(NC(=O)CN2C(=O)NC3(CCCC3)C2=O)nc1-c1ccccc1	0	18.2	0	0	0
COc1cc(/C=N/NC(N)=S)ccc1OCC(=O)Nc1ccc(C)cc1	0	0	47	0	34
NC(=O)c1nsc(C(=O)N(c2ccc3c(c2)OCCO3)C(C(=O)NCC2CCCO2)c2ccc(F)cc2)c1N (stereo unspecified)	0	0	0	0	0
Cc1csc(NC(=O)CCCc2cccs2)n1	0	181.0	0	0	0
Cc1cccc(C)c1NC(=O)C1CCCCN1C (stereo unspecified)	0	24.7!	0	0	0
CN(C)CCCNC(=S)N(CCCN(C)C)Cc1cc2cc3c(cc2[nH]c1=O)OCO3	0	20	0	0	0
CCc1nc(SCC(=O)Nc2cc(C)on2)n[nH]1	0	0	0	0	0
COCC(=O)N1CCC(Oc2ccc(C(=O)N3CCCCCCC3)cc2)CC1	0	0	0	0	0
Cc1ccc(CNC(=O)CCSCc2ccccc2F)cc1	0	0	0	0	0
O=C(Nc1ccc(-c2nc3ccccc3s2)cc1)C1=COCCO1	0	0	42.6	0	0
COc1ccccc1C(=O)NCC(=O)OC(C)C(=O)N(C)C1CCCCC1 (stereo unspecified)	0	18.9	-	0	0
CC(C)C(c1nnnn1Cc1ccc(F)cc1)N1CCC(C(N)=O)CC1 (stereo unspecified)	0	39	0	0	0
SMILES	LYPLA1 counter	LANA-H2B inh	EBNA-1 inh	LYPLA2 counter	ZTA DNA inh
O=C1CC(=O)Nc2cc(S(=O)(=O)N3CCOc4ccc(Cl)cc43)ccc2N1	0	31	0	0	0
COc1ccccc1/C=N/NC(=O)C(=O)Nc1ccccc1OC(F)(F)C(F)F	0	0	0	0	0
CC(=O)c1cc(NC(=O)c2ccc([N+](=O)[O-])cc2)c(=O)oc1C	0	0	0	0	0
COc1ccccc1N1CCN(C2CCCN(C(=O)CCn3cncn3)C2)CC1 (stereo unspecified)	0	0	0	0	0
Cc1cccc(C)c1OC(=O)CN1C(=O)c2ccccc2C1=O	0	0	0	0	0
O=c1cc(CN2CCCCCC2)nc2sccn12	0	+	0	0	0
C=COCCNC(=O)C(=O)NC(C)C	0	16.8	0	0	0

Compound activity from PubChem BioAssay.
